Test results from PubChem BioAssay (NCI).
Compounds without any hit were thinned out: in the full panel of roughly 83,000, 20% have a hit.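 Each cell line was grown in a 96-well plate and treated with one concentration of compound for 48 hours. Values below 10 were considered active.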 Unmarked numbers belong to inactive results. Active and inactive are the calls of the source.

What was measured:
Test in all cases: NCI-60 one-dose screen, 48 h (100 = growth as untreated, 0 = no growth, -100 = all killed)
Conditions in all cases: 10 µM unless noted
HT29 colon = tested on: HT29 colon
SNB-19 CNS = tested on: SNB-19 CNS
U251 CNS = tested on: U251 CNS
PC-3 prostate = tested on: PC-3 prostate
SK-MEL-5 melanoma = tested on: SK-MEL-5 melanoma
UACC-62 melanoma = tested on: UACC-62 melanoma
LOX IMVI melanoma = tested on: LOX IMVI melanoma
SK-MEL-28 melanoma = tested on: SK-MEL-28 melanoma
SK-MEL-2 melanoma = tested on: SK-MEL-2 melanoma
SNB-75 CNS = tested on: SNB-75 CNS

| Compound | growth (HT29 colon) | growth (SNB-19 CNS) | growth (U251 CNS) | growth (PC-3 prostate) | growth (SK-MEL-5 melanoma) | growth (UACC-62 melanoma) | growth (LOX IMVI melanoma) | growth (SK-MEL-28 melanoma) | growth (SK-MEL-2 melanoma) | growth (SNB-75 CNS) |
| --- | --- | --- | --- | --- | --- | --- | --- | --- | --- | --- |
| COc1cc(/C=C/C(=O)N2CCN(C(=O)/C=C/c3ccccc3)CC2)cc(OC)c1OC | 104% | 96.4% | 103% | 93.6% | 106% | 100% | 107% | 110% | 116% | – |
| CN=C(NC)N/N=C(C)\C=N\NC(=NC)NC | 104% | 99.4% | 98.8% | 94.8% | – | 97.5% | 109% | 110% | 117% | – |
| CN1C(=O)C(=Cc2cn(Cc3ccccc3)c3ccc(Br)cc23)C(=O)N(C)C1=O | 101% | 98.6% | 97.5% | 89.1% | – | 73.3% | 102% | 113% | 107% | – |
| CCCCCCCCCCCCCCCCCC1=NC(C)(C)CN1CCO | -44.7% (active) | 38.2% | -57.9% (active) | -52.4% (active) | -65.3% (active) | -77.1% (active) | -67% (active) | -78% (active) | -66.2% (active) | – |
| CCC(CCC(C)C1CCC2C3CC=C4CC(O)CCC4(C)C3CCC12C)C(C)C (centres undefined) (tested in a mixture with another compound) | – | 98.6% | 90.2% | 45.8% | 96% | 95% | 99.1% | 91.7% | 24.3% | 119% |
| Cc1c(C(N)=O)sc2c1c(=O)n(Cc1ccccc1)c1nnc(S(=O)(=O)CC(=O)Nc3ccc(Cl)cc3)n21 | 21.9% | 64.9% | 35.2% | 35% | 55.2% | 67.4% | 44.1% | – | 33.1% | – |
| O=C1/C(=C/c2ccc([N+](=O)[O-])o2)Oc2ccc(Br)cc21 | – | 105% | 93.6% | 91.3% | 82.5% | 34.8% | 5.15% (active) | 70.8% | – | 85.5% |
| CC(C)(C)c1ccc(C(O)CCCN2CCC(C(O)(c3ccccc3)c3ccccc3)CC2)cc1 (centres undefined) | -92.7% (active) | 4.49% (active) | -85.4% (active) | -4.17% (active) | – | -98.1% (active) | -93.9% (active) | – | -76.1% (active) | – |
| CCC(C)CC(CC)NCCN1CCN(C(CC)CC(C)CC)C1=S (centres undefined) | -24.6% (active) | 47.1% | 25.2% | 33.4% | – | 23.9% | -0.0423% (active) | 20.3% | 94.1% | – |
| CN(C)c1nc(-c2ccco2)n2nc(-c3ccco3)cc2n1 | – | 98.9% | 88.9% | 84.4% | 81.8% | 82.2% | 75.8% | 119% | 122% | 81.8% |
| CC(C)[O-].CC(C)[O-].CN(CCN(C)Cc1cc(F)cc(F)c1[O-])Cc1cc(F)cc(F)c1[O-].[Ti+4] | -25.7% (active) | – | 4.7% (active) | 15.9% | -59.5% (active) | – | -39% (active) | -23.3% (active) | -52% (active) | – |
| Cc1c(C(N)=O)sc2c1C(=O)N(Cc1ccccc1)C1=NN=C(c3ccc(Cl)cc3)CN12 | 34.9% | 52.8% | 29.9% | – | 57% | – | 17.2% | 72.8% | 66.8% | – |
| O=C1/C(=C/c2ccc([N+](=O)[O-])s2)Oc2ccc(Br)cc21 | – | -15.3% (active) | -87.9% (active) | -62.3% (active) | -89.1% (active) | -83.4% (active) | -75.6% (active) | -66.4% (active) | -62.2% (active) | -16.1% (active) |
| CCCCCCOc1ccc(/C=N/NC(N)=S)cc1 | – | 80.1% | 58.4% | 49.4% | 53.6% | 44.6% | 55.6% | – | – | 58.9% |
| COc1cccc2c1O/C(=C\c1c([N+](=O)[O-])ncn1C)C2=O | – | 106% | 97.4% | -29.8% (active) | 102% | 109% | 85.2% | 106% | 97.6% | 101% |
| COc1cc(C2C=C(c3ccc(C)cc3)Nc3nc(SC)[nH]c(=O)c32)ccc1Oc1ccnc2cc(Cl)ccc12 (centres undefined) | 65.3% | 71.7% | 80.1% | 60.2% | – | 61.5% | 79.9% | 97% | 78.9% | – |
| c1cncc(CNc2ccccc2-c2nnc(Nc3ccc4c(c3)OCO4)o2)c1 | 8.59% (active) | 38.7% | – | 27.9% | -4.21% (active) | 3.81% (active) | 8.28% (active) | 43.7% | 65.8% | – |

| Compound | growth (HT29 colon) | growth (SNB-19 CNS) | growth (U251 CNS) | growth (PC-3 prostate) | growth (SK-MEL-5 melanoma) | growth (UACC-62 melanoma) | growth (LOX IMVI melanoma) | growth (SK-MEL-28 melanoma) | growth (SK-MEL-2 melanoma) | growth (SNB-75 CNS) |
| --- | --- | --- | --- | --- | --- | --- | --- | --- | --- | --- |
| NC(N)=NN=c1c(=O)c2ccccc2c1=O | -49.4% (active) | – | 72.1% | 78% | – | 103% | -44.9% (active) | 80% | 118% | – |
| CCCCCCCCCCCCCCCCCc1nccn1CCO | 13.6% | 66.9% | 33.7% | 55.9% | 70.4% | 92.4% | -44.4% (active) | – | 82.2% | – |
| Nc1nc(SCC2(CCl)COC2)c2[nH]cnc2n1 | 99.2% | 99.2% | 101% | 93.5% | – | 96.2% | 95.8% | 103% | 97.1% | – |
| COC1=CC(c2ccc[nH]2)=N/C1=C\c1[nH]c(C)c(C(=O)CCC(=O)Oc2ccc3c(c2)CCC2C3CC[C@]3(C)C(=O)CC[C@@H]23)c1C (some centres undefined) | 26.8% | 95.4% | 53% | 60.6% | 78% | 65% | – | 97.3% | 91.3% | – |
| CC(c1ccccn1)C(C)(O)C(C)c1ccccn1 (centres undefined) | – | 98.9% | 98.7% | 98.9% | 105% | 95.6% | 95.6% | 111% | 105% | 99.7% |
| COc1c(C)c2c(c(O)c1C/C=C(\C)CCC(=O)OCCN1CCOCC1)C(=O)OC2 | – | 28% | 14.7% | 23.2% | – | 23.6% | 18.4% | 35.8% | – | 49.1% |
| O=C1/C(=C/c2ccc([N+](=O)[O-])o2)Oc2ccc(Cl)cc21 | – | 91.9% | 50.2% | -5.46% (active) | 18.4% | – | -61.8% (active) | – | -45.6% (active) | 66.5% |
| O=C1NCC(Nc2ccc(Br)cc2Cl)C(=O)N1 (centres undefined) | – | 102% | 123% | – | 104% | 101% | 105% | 110% | – | 91% |
| COc1cc(OC)c2cc(C(=O)O)c(=O)oc2c1 | – | 98% | 109% | 127% | 94.6% | 95.5% | 67% | 118% | -11% (active) | 125% |
| C=C(C)[C@@H]1C/C=C(/C=O)CC[C@@H]2O[C@@]2(C)CC/C=C(\C)CC1 | – | 110% | 104% | 63.3% | 101% | – | 93.3% | 118% | – | 87.1% |
| CCCOc1ccc2c(c1)CC[C@@H]1[C@@H]2CC[C@@]2(C)[C@H]1CC[C@]2(C)O | – | 94.3% | 72% | – | 92.7% | 95.8% | 65% | 85.3% | – | 73.4% |
| O=C(/C=C/c1cc2ccccc2[nH]c1=O)c1ccc(O)cc1 | – | 57.4% | 21.9% | 10.5% | 96.1% | 83.8% | 26.8% | 99.9% | 83.7% | 40.3% |
| O=C(O)c1ccccc1C(=O)OC1CCCC2CCCC21 (centres undefined) | – | 104% | 114% | 97.5% | 104% | – | 95.1% | – | – | 96.5% |
| COc1ccc(/C=C2\NC(=S)NC2=O)cc1 | – | 109% | 102% | 106% | – | 95.3% | 112% | 119% | 109% | 106% |
| c1coc([C@@H]2C[C@@H]3Cc4ccc5ccccc5c4N2O3)c1 | – | 104% | 102% | – | 101% | 103% | 103% | 111% | – | 89.2% |
| COc1ccc(-c2cc(Cc3cccs3)c(=O)n(Cn3ccc4ccccc43)n2)cc1 | – | 102% | 104% | – | 104% | 87.7% | 96.5% | 114% | – | 92.6% |
